# Measured values reported in PubChem BioAssay (Tox21).
# Values without a mark were called inactive. Inconclusive results are not listed. A call without a number means that no potency is given here. The source made the active and inactive calls. Unless noted, calls follow the shape of the dose curve; as a rule, active = well fitted curve in the direction sought with a large enough effect in the repeat runs; inconclusive = weak or mixed curves; inactive = no such curve, though single readings can be large; an effect the other way counts as inactive or inconclusive.
# Columns and labels:
# [1] = target: Acetylcholinesterase (Homo sapiens) (UniProt P22303); experiment: Acetylcholinesterase (AChE) small molecule antagonists: enzyme-based qHTS assay (AID 1347397; calls by dose curve; also: nearly all actives have a fitted effect of over 55% in size); conditions: Potency: AChE enzyme activity inhibition
# Sequence of Acetylcholinesterase (Homo sapiens) (P22303 whole entry, looked up): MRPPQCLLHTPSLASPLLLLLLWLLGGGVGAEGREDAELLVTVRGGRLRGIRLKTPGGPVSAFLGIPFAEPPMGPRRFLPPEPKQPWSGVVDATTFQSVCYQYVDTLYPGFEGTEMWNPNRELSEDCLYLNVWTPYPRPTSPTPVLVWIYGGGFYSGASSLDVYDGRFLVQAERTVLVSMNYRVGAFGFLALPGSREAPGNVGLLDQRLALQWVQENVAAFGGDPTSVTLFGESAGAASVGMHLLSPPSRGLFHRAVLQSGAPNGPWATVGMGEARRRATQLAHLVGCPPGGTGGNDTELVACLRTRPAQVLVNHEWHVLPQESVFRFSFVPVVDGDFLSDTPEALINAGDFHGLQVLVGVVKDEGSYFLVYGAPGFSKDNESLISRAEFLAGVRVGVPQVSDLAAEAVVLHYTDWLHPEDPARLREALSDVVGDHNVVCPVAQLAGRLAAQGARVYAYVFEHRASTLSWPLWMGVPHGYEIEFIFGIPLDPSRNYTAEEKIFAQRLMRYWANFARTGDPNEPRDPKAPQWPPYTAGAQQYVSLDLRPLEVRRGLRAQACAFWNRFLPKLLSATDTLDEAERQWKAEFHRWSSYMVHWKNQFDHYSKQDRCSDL
# Outline: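 rhAChE 50 mU/mL (dispensed) + cpd or DMSO, 30 min RT; add DTNB/acetylthiocholine cocktail, 10 min RT; colorimetric thiocholine readout. qHTS, 1536-well format.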
# [2] = target: Acetylcholinesterase (Homo sapiens) (UniProt P22303); experiment: Acetylcholinesterase (AChE) small molecule antagonists: fluorescence cell-based qHTS assay (AID 1347398; calls by dose curve; also: nearly all actives have a fitted effect of over 50% in size); conditions: Potency: AChE activity
# Outline: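 Read-out is Thiolite Green fluorescence at Ex/Em = 490/520 nm, formed by reaction with thiocholine released when cellular AChE in SH-SY5Y cells hydrolyzes acetylthiocholine. Compounds were preincubated 30 min at 37 C before substrate.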
# [3] = target: Acetylcholinesterase (Homo sapiens) (UniProt P22303); experiment: Acetylcholinesterase (AChE) small molecule antagonists: enzyme-based qHTS assay with human liver microsomes (AID 1347399; calls by dose curve; also: nearly all actives have a fitted effect of over 60% in size); conditions: Potency: qHTS inhibition
# Outline: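 Recombinant human AChE (50 mU/mL in the enzyme mix) and human liver microsomes (0.25 mg/mL final) were preincubated with compound and NADPH (0.25 mg/mL final) for 30 min at 37 C. Acetylthiocholine/DTNB was then added; thiocholine was read colorimetrically after 10 min at room temperature.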
# [4] = target: Cytochrome P450 2D6 (Homo sapiens) (UniProt P10635); experiment: Cytochrome P450 Family 2 Subfamily D Member 6 (CYP2D6) small molecule antagonists: luciferase reporter qHTS assay (AID 1671196); also: nearly all actives have a fitted effect of over 50% in size
# Sequence of Cytochrome P450 2D6 (Homo sapiens) (P10635 whole entry, looked up): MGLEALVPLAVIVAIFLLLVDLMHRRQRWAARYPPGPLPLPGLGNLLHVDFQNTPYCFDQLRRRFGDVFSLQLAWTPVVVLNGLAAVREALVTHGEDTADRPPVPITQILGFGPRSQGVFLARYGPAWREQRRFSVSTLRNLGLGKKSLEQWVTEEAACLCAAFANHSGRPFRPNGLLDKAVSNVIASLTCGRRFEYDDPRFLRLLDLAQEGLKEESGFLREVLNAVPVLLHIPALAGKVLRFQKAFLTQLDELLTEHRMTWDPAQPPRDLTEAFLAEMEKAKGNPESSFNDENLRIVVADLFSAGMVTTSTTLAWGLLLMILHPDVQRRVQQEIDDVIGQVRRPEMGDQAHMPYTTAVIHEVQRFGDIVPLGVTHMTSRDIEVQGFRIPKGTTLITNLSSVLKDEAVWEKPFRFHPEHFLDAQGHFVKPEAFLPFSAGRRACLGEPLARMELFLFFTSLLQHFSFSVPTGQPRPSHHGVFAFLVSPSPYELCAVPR
# Outline: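 Luminescence (RLU), read 20 min after detection reagent, indicated CYP2D6 conversion of proluciferin to luciferin during a 1 h NADPH-dependent reaction at room temperature.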
# [5] = target: Cytochrome P450 2C19 (Homo sapiens) (UniProt P33261); experiment: Cytochrome P450 Family 2 Subfamily C Member 19 (CYP2C19) small molecule antagonists: luciferase reporter qHTS assay (AID 1671197); also: nearly all actives have a fitted effect of over 65% in size
# Sequence of Cytochrome P450 2C19 (Homo sapiens) (P33261 whole entry, looked up): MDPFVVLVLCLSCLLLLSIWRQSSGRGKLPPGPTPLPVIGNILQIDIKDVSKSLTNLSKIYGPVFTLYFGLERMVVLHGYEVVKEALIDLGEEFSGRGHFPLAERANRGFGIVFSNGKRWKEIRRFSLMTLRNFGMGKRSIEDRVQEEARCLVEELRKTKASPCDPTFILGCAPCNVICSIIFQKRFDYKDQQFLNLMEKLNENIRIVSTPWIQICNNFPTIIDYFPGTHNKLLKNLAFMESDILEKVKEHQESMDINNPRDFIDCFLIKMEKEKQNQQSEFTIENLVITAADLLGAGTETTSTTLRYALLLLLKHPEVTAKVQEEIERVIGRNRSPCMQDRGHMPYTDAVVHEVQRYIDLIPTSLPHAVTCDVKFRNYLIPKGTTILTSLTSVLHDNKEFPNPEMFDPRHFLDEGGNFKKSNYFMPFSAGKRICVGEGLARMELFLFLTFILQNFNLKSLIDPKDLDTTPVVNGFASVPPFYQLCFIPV
# Outline: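 Light output is proportional to CYP2C19 activity: proluciferin substrate is converted to luciferin, then detected by a luciferin detection reagent that also stops the 1 h, 37C NADPH-driven reaction. Ketoconazole serves as positive control.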
# [6] = target: Cytochrome P450 2C9 (Homo sapiens) (UniProt P11712); experiment: Cytochrome P450 Family 2 Subfamily C Member 9 (CYP2C9) small molecule antagonists: luciferase reporter qHTS assay (AID 1671198); also: nearly all actives have a fitted effect of over 50% in size
# Sequence of Cytochrome P450 2C9 (Homo sapiens) (P11712 whole entry, looked up): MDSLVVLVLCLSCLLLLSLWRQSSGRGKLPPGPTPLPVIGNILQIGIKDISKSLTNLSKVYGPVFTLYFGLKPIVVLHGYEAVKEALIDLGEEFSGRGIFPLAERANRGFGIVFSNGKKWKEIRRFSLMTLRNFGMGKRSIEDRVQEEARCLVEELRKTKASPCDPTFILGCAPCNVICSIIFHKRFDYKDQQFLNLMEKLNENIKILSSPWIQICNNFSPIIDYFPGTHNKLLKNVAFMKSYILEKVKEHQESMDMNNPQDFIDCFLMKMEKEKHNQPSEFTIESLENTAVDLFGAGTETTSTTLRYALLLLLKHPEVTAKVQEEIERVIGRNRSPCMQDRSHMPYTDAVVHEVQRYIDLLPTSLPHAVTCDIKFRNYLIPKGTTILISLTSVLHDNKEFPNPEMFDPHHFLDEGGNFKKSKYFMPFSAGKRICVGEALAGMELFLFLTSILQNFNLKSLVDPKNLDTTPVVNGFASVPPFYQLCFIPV
# Outline: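 Enzyme-substrate mix preincubated with compound 10 min at room temperature; reaction started with NADPH regeneration solution, 1 h 37C. Luminescent luciferin product read after 20 min detection reagent.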
# [7] = target: Cytochrome P450 1A2 (Homo sapiens) (UniProt P05177); experiment: Cytochrome P450 Family 1 Subfamily A Member 2 (CYP1A2) small molecule antagonists: luciferase reporter qHTS assay (AID 1671199); also: nearly all actives have a fitted effect of over 50% in size
# Sequence of Cytochrome P450 1A2 (Homo sapiens) (P05177 whole entry, looked up): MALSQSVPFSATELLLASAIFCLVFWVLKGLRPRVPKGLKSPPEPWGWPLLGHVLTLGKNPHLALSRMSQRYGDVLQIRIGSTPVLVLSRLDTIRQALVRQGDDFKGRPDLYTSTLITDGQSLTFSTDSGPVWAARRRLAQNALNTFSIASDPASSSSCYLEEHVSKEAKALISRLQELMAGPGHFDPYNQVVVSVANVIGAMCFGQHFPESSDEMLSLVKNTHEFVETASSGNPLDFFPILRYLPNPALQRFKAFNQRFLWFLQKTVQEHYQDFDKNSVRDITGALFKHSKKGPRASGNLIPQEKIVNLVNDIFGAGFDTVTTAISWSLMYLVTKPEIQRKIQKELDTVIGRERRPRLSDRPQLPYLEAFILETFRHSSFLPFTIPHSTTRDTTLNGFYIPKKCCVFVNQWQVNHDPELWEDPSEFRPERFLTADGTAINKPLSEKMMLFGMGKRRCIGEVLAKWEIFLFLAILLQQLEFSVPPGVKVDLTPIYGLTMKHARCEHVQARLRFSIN
# Outline: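 CYP1A2 turnover of a luminogenic substrate was quantified after 1 h with NADPH regeneration at room temperature. Furafylline served as positive control.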
# [8] = target: Voltage-gated inwardly rectifying potassium channel KCNH2 (Homo sapiens) (UniProt Q12809); experiment: Human Ether-a-go-go-Related Gene (hERG) channel small molecule antagonists: fluorescence cell-based qHTS assay (AID 1671200); also: nearly all actives have a fitted effect of over 50% in size
# Sequence of Voltage-gated inwardly rectifying potassium channel KCNH2 (Homo sapiens) (Q12809 whole entry, looked up): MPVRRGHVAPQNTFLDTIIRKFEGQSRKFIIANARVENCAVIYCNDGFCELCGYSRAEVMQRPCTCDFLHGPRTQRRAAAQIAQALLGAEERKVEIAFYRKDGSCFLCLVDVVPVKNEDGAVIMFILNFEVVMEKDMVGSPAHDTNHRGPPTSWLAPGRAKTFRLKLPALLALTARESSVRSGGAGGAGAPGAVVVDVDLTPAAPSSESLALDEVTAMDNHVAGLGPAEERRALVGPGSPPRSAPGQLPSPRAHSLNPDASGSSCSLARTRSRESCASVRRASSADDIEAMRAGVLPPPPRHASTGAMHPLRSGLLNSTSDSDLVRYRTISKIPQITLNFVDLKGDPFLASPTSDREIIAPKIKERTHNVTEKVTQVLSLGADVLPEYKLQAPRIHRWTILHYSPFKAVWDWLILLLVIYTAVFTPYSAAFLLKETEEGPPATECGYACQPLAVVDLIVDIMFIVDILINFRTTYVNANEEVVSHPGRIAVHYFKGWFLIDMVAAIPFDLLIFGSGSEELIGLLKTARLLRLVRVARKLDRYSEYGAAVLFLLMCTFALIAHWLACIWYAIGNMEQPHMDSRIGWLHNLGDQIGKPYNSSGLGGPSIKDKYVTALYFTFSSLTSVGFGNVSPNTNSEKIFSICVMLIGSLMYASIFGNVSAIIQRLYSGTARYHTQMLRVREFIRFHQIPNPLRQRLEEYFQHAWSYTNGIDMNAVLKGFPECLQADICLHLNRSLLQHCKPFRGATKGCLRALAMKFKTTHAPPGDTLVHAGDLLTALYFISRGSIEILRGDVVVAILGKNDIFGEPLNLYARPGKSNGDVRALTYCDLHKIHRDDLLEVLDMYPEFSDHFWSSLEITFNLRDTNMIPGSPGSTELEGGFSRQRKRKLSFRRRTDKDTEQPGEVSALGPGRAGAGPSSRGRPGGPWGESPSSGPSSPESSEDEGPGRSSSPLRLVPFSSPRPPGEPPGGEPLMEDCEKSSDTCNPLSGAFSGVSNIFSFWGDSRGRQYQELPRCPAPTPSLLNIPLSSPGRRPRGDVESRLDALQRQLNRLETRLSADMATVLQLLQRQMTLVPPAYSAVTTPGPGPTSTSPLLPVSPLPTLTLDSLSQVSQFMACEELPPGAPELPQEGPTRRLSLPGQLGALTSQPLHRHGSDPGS
# Outline: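 Fluorescence at 540 nm emission (480 nm excitation) was recorded kinetically for 2 min at 1-second intervals once the thallium-containing stimulus reached cells previously loaded with FluxOR II dye.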
# [9] = target: Cytochrome P450 3A4 (Homo sapiens) (UniProt P08684); experiment: Cytochrome P450 Family 3 Subfamily A Member 4 (CYP3A4) small molecule antagonists: luciferase reporter qHTS assay (AID 1671201); also: nearly all actives have a fitted effect of over 50% in size
# Sequence of Cytochrome P450 3A4 (Homo sapiens) (P08684 whole entry, looked up): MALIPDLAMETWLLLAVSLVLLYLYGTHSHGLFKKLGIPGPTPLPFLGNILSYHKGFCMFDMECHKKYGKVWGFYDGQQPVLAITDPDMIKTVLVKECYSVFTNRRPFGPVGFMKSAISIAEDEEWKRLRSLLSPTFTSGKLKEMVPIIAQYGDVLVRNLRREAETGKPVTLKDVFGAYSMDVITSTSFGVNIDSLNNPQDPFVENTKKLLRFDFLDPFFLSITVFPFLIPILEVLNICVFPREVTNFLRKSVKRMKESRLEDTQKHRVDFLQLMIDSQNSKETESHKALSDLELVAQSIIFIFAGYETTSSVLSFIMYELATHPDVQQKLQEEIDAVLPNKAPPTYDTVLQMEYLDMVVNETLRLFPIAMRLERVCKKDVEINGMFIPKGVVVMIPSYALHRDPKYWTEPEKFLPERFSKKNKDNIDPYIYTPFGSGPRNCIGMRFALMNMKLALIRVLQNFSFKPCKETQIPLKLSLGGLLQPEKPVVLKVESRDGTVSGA
# Outline: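 qHTS, 1536-well. CYP3A4 + proluciferin substrate, cpd 10 min RT → NADPH regen 1 h RT → detection reagent 20 min → luminescence (RLU). Ketoconazole positive control.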
# Potency is read from the fitted curve at half-maximal effect.
SMILES,Potency [1],Potency [2],Potency [3],Potency [4],Potency [5],Potency [6],Potency [7],Potency [8],Potency [9]
Cc1nnc2n1-c1sc(CCC(=O)N3CCOCC3)cc1C(c1ccccc1Cl)=NC2,inactive,inactive,inactive,inactive,inactive,inactive,inactive,inactive,
C[N+](C)=CCl,inactive,inactive,inactive,inactive,inactive,inactive,inactive,inactive,inactive
COc1cccc(C(=O)NN(C(=O)c2cc(C)cc(C)c2)C(C)(C)C)c1C,inactive,inactive,inactive,39.9 µM (active),3.56 µM (active),17.8 µM (active),inactive,inactive,0.71 µM (active)
Nc1n[nH]c(N)n1,inactive,inactive,inactive,inactive,inactive,inactive,64.4 µM (active),inactive,
CC(C)(C)OC(=O)c1ncn2c1[C@@H]1CCCN1C(=O)c1c(Br)cccc1-2,inactive,inactive,inactive,inactive,inactive,7.76 µM (active),inactive,inactive,
CC(Cl)(Cl)[N+](=O)[O-],inactive,inactive,inactive,inactive,inactive,inactive,inactive,inactive,inactive
C=C(C)CN(CC)c1c([N+](=O)[O-])cc(C(F)(F)F)cc1[N+](=O)[O-],inactive,inactive,inactive,inactive,28.3 µM (active),31.7 µM (active),31.7 µM (active),,
OC(c1ccccc1)(c1ccccc1)C1CCNCC1,inactive,inactive,inactive,12.3 µM (active),4.36 µM (active),inactive,,,
N#Cc1ccncc1,inactive,inactive,inactive,inactive,inactive,inactive,inactive,inactive,
O=[N+]([O-])c1ccc2c3c(cccc13)CC2,inactive,inactive,inactive,inactive,35.6 µM (active),inactive,2.24 µM (active),inactive,
c1coc(-c2nc3ccccc3[nH]2)c1,inactive,inactive,inactive,44.8 µM (active),28.3 µM (active),inactive,7.96 µM (active),inactive,
c1cc[c]([Hg][c]2ccccc2)cc1,inactive,inactive,inactive,1 µM (active),22.4 µM (active),31.7 µM (active),10 µM (active),inactive,inactive
CC(C1CC1)C(O)(Cn1cncn1)c1ccc(Cl)cc1 (stereo not given),inactive,inactive,inactive,35.4 µM (active),0.354 µM (active),0.126 µM (active),,inactive,
OC(Cn1cncn1)(c1ccc(F)cc1)c1ccccc1F (stereo not given),inactive,inactive,inactive,35.6 µM (active),2 µM (active),0.796 µM (active),31.7 µM (active),inactive,0.224 µM (active)
O=[N+]([O-])c1cc(Cl)c(Cl)c(Cl)c1,inactive,inactive,inactive,inactive,inactive,inactive,11.1 µM (active),inactive,inactive
CCOC(=O)CP(=O)(OCC)OCC,inactive,inactive,inactive,inactive,inactive,inactive,inactive,inactive,inactive
ClC(Cl)C(Cl)Cl,inactive,inactive,inactive,inactive,inactive,inactive,,inactive,inactive
O=C(Oc1ccc(Br)cc1)N1CCN2CCC1CC2,inactive,inactive,inactive,inactive,inactive,inactive,inactive,,inactive
COP(=S)(OC)Oc1c(Cl)cc(C)cc1Cl,inactive,inactive,inactive,inactive,7.1 µM (active),8.94 µM (active),8.94 µM (active),inactive,5.03 µM (active)
O=NN1CCN(N=O)CC1,inactive,inactive,inactive,inactive,inactive,inactive,inactive,inactive,inactive
CN1CCN(C(=O)O[C@H]2c3nccnc3C(=O)N2c2ccc(Cl)cn2)CC1,inactive,inactive,inactive,inactive,inactive,inactive,27.5 µM (active),inactive,inactive
CNNC,inactive,inactive,inactive,65.4 µM (active),inactive,inactive,,inactive,
O=C1OC(CCN2CCCCC2)OC1(c1ccccc1)c1ccccc1 (stereo not given),inactive,inactive,inactive,0.871 µM (active),38.9 µM (active),15.5 µM (active),,0.848 µM (active),
CCc1cc2c(s1)-n1c(C)nnc1CN=C2c1ccccc1Cl,inactive,inactive,inactive,inactive,inactive,inactive,inactive,inactive,inactive
CCOP(=S)(Oc1cnc(C(C)(C)C)nc1)OC(C)C (stereo not given),63.3 µM (active),39.9 µM (active),10 µM (active),35.6 µM (active),0.356 µM (active),1.59 µM (active),22.4 µM (active),,1.59 µM (active)
